The results in this text go back to ChEMBL document CHEMBL1961873, “Compounds: GSK PKIS; Assays: Nanosyn kinase panel” (2012).

For assay [1], the target named is T1, Muscle, skeletal receptor tyrosine-protein kinase (Homo sapiens) (UniProt O15146).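 Also: reported value is the mean percent inhibition of MuSK kinase.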
T1 sequence (whole entry): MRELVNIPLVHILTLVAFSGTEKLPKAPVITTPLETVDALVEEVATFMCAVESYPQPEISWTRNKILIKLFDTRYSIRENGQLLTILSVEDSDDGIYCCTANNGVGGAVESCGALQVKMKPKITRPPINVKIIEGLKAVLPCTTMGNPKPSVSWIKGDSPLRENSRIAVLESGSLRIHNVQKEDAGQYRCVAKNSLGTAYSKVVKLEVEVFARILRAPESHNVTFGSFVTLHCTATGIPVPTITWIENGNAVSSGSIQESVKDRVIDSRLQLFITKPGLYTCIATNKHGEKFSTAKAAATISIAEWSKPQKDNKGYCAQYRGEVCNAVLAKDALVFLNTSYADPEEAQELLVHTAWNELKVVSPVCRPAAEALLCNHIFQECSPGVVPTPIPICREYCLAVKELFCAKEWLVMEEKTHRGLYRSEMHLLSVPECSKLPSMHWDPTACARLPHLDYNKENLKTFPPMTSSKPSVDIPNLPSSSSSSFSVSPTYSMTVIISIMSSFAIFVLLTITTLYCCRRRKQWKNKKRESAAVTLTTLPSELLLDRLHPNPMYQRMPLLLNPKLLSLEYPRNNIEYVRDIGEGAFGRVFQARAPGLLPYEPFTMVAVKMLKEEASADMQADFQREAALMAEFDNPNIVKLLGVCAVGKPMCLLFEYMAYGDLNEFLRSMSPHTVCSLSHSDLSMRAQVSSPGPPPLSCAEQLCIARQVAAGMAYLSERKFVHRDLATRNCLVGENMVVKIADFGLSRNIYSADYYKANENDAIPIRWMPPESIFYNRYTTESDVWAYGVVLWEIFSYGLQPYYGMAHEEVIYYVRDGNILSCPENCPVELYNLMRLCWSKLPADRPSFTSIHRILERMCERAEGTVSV
The following applies: at 1 µM.

In assay [2] the target is Platelet-derived growth factor receptor alpha (Homo sapiens) (UniProt P16234). The following applies: at 0.1 µM.
Sequence of Platelet-derived growth factor receptor alpha (Homo sapiens) (P16234 whole entry): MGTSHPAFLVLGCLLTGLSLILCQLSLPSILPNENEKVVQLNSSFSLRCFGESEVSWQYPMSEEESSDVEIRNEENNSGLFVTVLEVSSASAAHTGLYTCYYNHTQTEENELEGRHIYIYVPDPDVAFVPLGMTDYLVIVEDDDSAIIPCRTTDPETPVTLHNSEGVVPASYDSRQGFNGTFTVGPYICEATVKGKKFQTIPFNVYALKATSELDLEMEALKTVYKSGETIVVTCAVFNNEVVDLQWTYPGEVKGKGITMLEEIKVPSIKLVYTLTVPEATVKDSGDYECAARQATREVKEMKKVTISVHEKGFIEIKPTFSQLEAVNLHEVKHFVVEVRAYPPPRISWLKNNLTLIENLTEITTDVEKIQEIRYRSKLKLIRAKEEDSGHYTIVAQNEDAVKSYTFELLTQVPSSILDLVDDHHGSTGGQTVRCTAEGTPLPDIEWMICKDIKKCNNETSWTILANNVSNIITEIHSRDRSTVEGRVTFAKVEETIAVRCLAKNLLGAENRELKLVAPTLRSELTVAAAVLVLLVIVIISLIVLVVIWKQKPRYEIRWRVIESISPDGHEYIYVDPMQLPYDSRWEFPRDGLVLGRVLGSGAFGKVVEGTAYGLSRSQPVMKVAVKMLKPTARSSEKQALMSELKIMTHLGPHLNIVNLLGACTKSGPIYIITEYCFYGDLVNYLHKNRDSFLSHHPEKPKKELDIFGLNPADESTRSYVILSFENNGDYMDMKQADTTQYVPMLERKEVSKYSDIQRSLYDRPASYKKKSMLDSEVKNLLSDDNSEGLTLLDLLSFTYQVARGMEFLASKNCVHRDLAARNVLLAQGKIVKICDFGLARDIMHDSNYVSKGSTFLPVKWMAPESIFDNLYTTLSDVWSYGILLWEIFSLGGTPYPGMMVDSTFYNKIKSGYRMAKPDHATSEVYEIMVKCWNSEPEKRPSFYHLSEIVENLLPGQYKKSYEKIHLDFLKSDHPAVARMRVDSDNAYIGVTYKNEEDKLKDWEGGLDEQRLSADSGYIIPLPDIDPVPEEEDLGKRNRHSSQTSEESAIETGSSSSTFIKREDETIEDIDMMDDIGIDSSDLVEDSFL
For assay [3] the target is unchanged. The following applies: at 1 µM.
In assay [4] the test system is Platelet-derived growth factor receptor alpha (Homo sapiens), P16234 [D842V]. As to conditions: at 0.1 µM.
Sequence of Platelet-derived growth factor receptor alpha (Homo sapiens), P16234 [D842V] (P16234 whole entry D842V): as the sequence (P16234 whole entry) above, with D842V counted along it
The test system is the same in assay [5]. The following applies: at 1 µM.
Assay [6] has as its system Platelet-derived growth factor receptor alpha (Homo sapiens), P16234 [T674I]. The following applies: at 0.1 µM.
For assay [7] the test system is unchanged. As to conditions: at 1 µM.
For assay [8], the system named is Platelet-derived growth factor receptor alpha (Homo sapiens), P16234 [V561D]. As to conditions: at 0.1 µM.
Sequence of Platelet-derived growth factor receptor alpha (Homo sapiens), P16234 [V561D] (P16234 whole entry V561D): as the sequence (P16234 whole entry) above, with V561D counted along it
Assay [9] shares this test system. The following applies: at 1 µM.
Assay [10] deals with Platelet-derived growth factor receptor beta (Homo sapiens) (UniProt P09619). The following applies: at 0.1 µM.
Sequence of Platelet-derived growth factor receptor beta (Homo sapiens) (P09619 whole entry): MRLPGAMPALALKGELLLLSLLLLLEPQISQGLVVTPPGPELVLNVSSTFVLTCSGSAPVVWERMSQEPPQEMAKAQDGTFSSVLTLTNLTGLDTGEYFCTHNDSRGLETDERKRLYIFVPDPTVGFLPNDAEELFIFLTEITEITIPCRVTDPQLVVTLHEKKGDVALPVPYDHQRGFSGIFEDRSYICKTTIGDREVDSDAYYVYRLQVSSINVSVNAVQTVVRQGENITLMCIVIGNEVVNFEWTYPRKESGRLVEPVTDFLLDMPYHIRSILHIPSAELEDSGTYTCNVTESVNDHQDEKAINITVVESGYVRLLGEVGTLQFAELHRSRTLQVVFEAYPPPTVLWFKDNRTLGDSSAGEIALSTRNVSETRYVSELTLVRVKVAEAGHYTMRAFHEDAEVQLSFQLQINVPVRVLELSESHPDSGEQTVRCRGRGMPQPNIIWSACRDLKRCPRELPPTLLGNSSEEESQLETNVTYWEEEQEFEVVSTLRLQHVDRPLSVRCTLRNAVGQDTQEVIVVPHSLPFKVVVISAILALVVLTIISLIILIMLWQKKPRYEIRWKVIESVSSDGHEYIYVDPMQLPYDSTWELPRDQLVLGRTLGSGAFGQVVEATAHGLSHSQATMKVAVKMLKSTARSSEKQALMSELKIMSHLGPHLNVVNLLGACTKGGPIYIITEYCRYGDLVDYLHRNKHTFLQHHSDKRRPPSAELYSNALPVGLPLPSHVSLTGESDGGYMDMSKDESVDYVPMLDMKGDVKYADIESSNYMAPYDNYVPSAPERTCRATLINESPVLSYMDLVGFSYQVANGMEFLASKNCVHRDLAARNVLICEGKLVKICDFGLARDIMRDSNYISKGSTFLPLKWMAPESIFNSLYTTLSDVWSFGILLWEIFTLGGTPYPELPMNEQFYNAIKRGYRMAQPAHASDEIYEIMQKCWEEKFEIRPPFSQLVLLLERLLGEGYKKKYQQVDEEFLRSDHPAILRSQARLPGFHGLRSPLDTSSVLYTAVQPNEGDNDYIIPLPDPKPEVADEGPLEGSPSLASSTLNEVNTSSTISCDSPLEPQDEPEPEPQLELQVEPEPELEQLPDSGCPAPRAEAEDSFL

Sequence of Platelet-derived growth factor receptor alpha (Homo sapiens), P16234 [T674I] (P16234 whole entry T674I): as the sequence (P16234 whole entry) above, with T674I counted along it

One may read the inhibition as the drop in the measured response relative to a control, in per cent. `COc1cccc(/C=N/Nc2ncnc3c2cnn3-c2cccc(OC)c2)c1`: the inhibition in [1] is 3.43%; in assay [2], 2.69%; in [3], 14.9%; in assay [4], 2.84%; in [5] it was 7.96%; in assay [6], 2.59%. Further, the inhibition in assay [7] came out at 6.59%; in assay [8], 2.65%; in assay [9], 7.82%; in assay [10], 4.05%.

Turning to `CCN(CC)Cc1ccc(Nc2nccc(-c3cnn4ncccc34)n2)cc1`, the inhibition in assay [1] amounted to 30.5%; in [2] it was 17.5%; in assay [3], 55.5%; in assay [4], 10.1%; in [5] it was 51.1%; in assay [6] it was 6.93%. In addition, the inhibition in assay [7] was found to be 34.9%; in assay [8], 18%; in assay [9] it was 64.2%; in assay [10], 29.1%.

On to `COc1cc(C)c(N(C)C(=O)CN(C)C)cc1Nc1nc(Nc2cccc(F)c2C(N)=O)c2cc[nH]c2n1`, for which the inhibition in assay [1] came out at 3.08%; in assay [2] it was 4.02%; in assay [3], 7.22%; in assay [4] it was 0.9%; in assay [5] it was 0.89%; in assay [6], 1.14%. Further, the inhibition in [7] was -0.57%; in [8], -2.16%; in assay [9], 2.56%; in assay [10], 0.52%.

Consider `COc1cc2ncn(-c3cc(OCCc4ccccc4)c(C(N)=O)s3)c2cc1OC`, for which the inhibition is 3.75% in assay [1]; 10.5% in [2]; 51.4% in [3]; 8.08% in [4]; 44.9% in [5]; 1.08% in assay [6]. For the same compound, the inhibition amounted to 10.7% in assay [7], 5.35% in assay [8], 39.8% in assay [9] and 10.8% in assay [10].

For the compound `NC(=O)c1ccc(Oc2nccc(-c3c(-c4ccc(F)cc4)ncn3C3CCNCC3)n2)cc1`, the inhibition in assay [1] is 9.48%; in assay [2] it was 5.32%; in assay [3], 10.6%; in assay [4], 2.12%; in assay [5] it was 4.3%; in assay [6], 2.24%. In addition, the inhibition amounted to 6.2% in [7], 5.07% in assay [8], 7.97% in assay [9] and 4.31% in assay [10].

As to `O=C(Nc1n[nH]c2nc(-c3ccc(O)cc3)c(Br)cc12)C1CC1`, the inhibition in assay [1] was 14%; in [2] it was 25.9%; in assay [3], 67.1%; in assay [4], 12.8%; in assay [5], 55.5%; in assay [6] it was 7.49%. In addition, the inhibition in assay [7] turned out to be 24.4%; in assay [8] it was 19.7%; in [9], 64.6%; in assay [10] it was 12%.

As to `COc1cc(N2CCN(C(C)C)CC2)ccc1Nc1nc(Nc2ccc(F)cc2C(=O)NC[C@@H](O)CO)c2cc[nH]c2n1`, the inhibition came to 3.79% in [1]; 6.23% in assay [2]; 14.1% in assay [3]; 1.85% in assay [4]; 5.49% in [5]; 6.54% in [6]. In addition, the inhibition in [7] stood at 9.18%; in assay [8], 4.51%; in [9] it was 4.42%; in assay [10], 1.36%.

Take `Fc1ccc(-c2nc3n(c2-c2ccncc2)CCS3)cc1`: the inhibition stood at 2.27% in [1]; 6.42% in assay [2]; 11.1% in [3]; 4.17% in assay [4]; 3.44% in [5]; 5.4% in [6]. Besides, the inhibition in [7] was 6.09%; in assay [8], -0.4%; in [9] it was 4.82%; in [10], 3.87%.

For `Clc1ccc(CNc2nccc(-c3cnn4ncccc34)n2)cc1`, the inhibition in [1] amounted to 3.54%; in assay [2] it was 4.87%; in assay [3], 15.4%; in assay [4], 0.87%; in assay [5] it was 4.84%; in assay [6] it was 0.55%. Also, the inhibition turned out to be 2.46% in [7], 1.98% in [8], 7.98% in assay [9] and 3.92% in assay [10].

For the compound `C[C@@H](Oc1cc(-n2cnc3ccc(OC4CCN(C)CC4)cc32)sc1C(N)=O)c1ccccc1Cl`, the inhibition turned out to be 40.8% in assay [1]; 29.3% in assay [2]; 69% in assay [3]; 10.5% in [4]; 53.6% in assay [5]; 8.48% in assay [6]. In addition, the inhibition in assay [7] worked out at 58%; in assay [8], 14.5%; in assay [9], 65%; in assay [10], 26.3%.

For the compound `COc1ccc2cc(-c3c(-c4ccncc4)nc(-c4ccc([S+](C)[O-])cc4C)n3C)ccc2c1` (stereo not given), the inhibition in assay [1] was 0.57%; in [2] it was 0.98%; in assay [3], 12.4%; in assay [4], -0.45%; in assay [5] it was 2.27%; in assay [6], 0.22%. Besides, the inhibition in [7] is 2.22%; in assay [8], -2.47%; in [9] it was 5.84%; in [10], 0.23%.

Turning to `O=C1NC(=O)C(c2cccc(Cl)c2)=C1Nc1ccc(Cl)c(C(=O)O)c1`, the inhibition was 3.32% in assay [1]; 5.36% in assay [2]; 9.61% in [3]; 0.72% in assay [4]; 1.68% in [5]; 6.92% in assay [6]. In addition, the inhibition was 5.66% in assay [7], 2.77% in assay [8], 0.49% in assay [9] and 1.55% in [10].

For the compound `CCc1ccc(Oc2nccc(-c3c(-c4ccc(F)cc4)ncn3C3CCNCC3)n2)cc1`, the inhibition in assay [1] is 6.47%; in assay [2], 2.2%; in assay [3] it was 10.4%; in [4], 1.14%; in assay [5], 3.96%; in assay [6], 4.41%. The inhibition in assay [7] turned out to be 8.8%; in assay [8], 2.14%; in assay [9], 4.49%; in assay [10], 1.82%.

With `O=C(Nc1ccc(Oc2ccc3[nH]c(NC(=O)c4ccccc4)nc3c2)cc1)Nc1cc(C(F)(F)F)ccc1F`, the inhibition in assay [1] worked out at 63.9%; in assay [2], 27.8%; in [3], 78.4%; in assay [4] it was 1.94%; in assay [5], 8.54%; in assay [6], 13%. The inhibition in assay [7] is 83.1%; in assay [8], 25.5%; in [9], 79.4%; in [10] it was 9.24%.

`c1ccc(Oc2ccc(Nc3ncc(-c4ccccc4)o3)cc2)cc1`: the inhibition in assay [1] turned out to be 2.81%; in [2], 7.17%; in assay [3], 11.5%; in assay [4], 4.48%; in [5], 3.18%; in [6] it was 4.06%. Also, the inhibition in assay [7] is 10%; in assay [8], 7.31%; in assay [9], 19.6%; in assay [10] it was 3.82%.

As to `COC(=O)Nc1nc2ccc(Sc3ccc(NC(=O)Nc4cc(C(F)(F)F)ccc4F)cc3)cc2[nH]1`, the inhibition in assay [1] came out at 78.7%; in assay [2] it was 10.8%; in assay [3], 57.6%; in assay [4], 0.97%; in [5], 1.45%; in assay [6], 7.2%. The inhibition was 74.8% in assay [7], 11.9% in assay [8], 56.3% in assay [9] and 4.35% in assay [10].

As for `CN(C)c1ccc2c(c1)/C(=C/Nc1ccc(S(N)(=O)=O)cc1)C(=O)N2`, the inhibition in assay [1] amounted to 46.8%; in assay [2], 26.7%; in [3], 66.9%; in [4] it was 14.4%; in [5], 65.3%; in assay [6], 3.45%. Moreover, the inhibition in assay [7] was 28.2%; in assay [8], 14.9%; in assay [9], 60.9%; in assay [10], 26.8%.

For the compound `COc1cc2ncn(-c3cc(OCc4ccccc4C(F)(F)F)c(C(C)=O)s3)c2cc1OC`, the inhibition came to 3.03% in assay [1]; 10.4% in [2]; 31.8% in [3]; 3.21% in assay [4]; 13.8% in assay [5]; 5.42% in assay [6]. The inhibition worked out at 13.4% in [7], 3.99% in assay [8], 19.7% in assay [9] and 8.96% in assay [10].

With `CCc1nccc2c1nc(-c1nonc1N)n2CC`, the inhibition in assay [1] is 0.59%; in assay [2], 5.23%; in assay [3] it was 11.5%; in assay [4] it was 2.48%; in assay [5], 9.06%; in assay [6], 2.57%. Further, the inhibition was found to be 0.49% in assay [7], 0.72% in assay [8], 6.72% in assay [9] and 2.42% in [10].

Consider `O=C(NCC1CC1)c1ccc(-c2cccc(C(=O)NC3CC3)c2)cc1`, for which the inhibition in assay [1] was 7.49%; in assay [2] it was 8.93%; in [3] it was 6.92%; in assay [4], -0.01%; in [5] it was -0.59%; in [6], 4.42%. The inhibition was 0.5% in assay [7], -0.78% in [8], 2.85% in assay [9] and 9.04% in assay [10].
